Measurements from the supplement of paper PMC10681739.

What follows are sequences tested against RUNX1 (UniProt Q01196) (assay: RUNX1 binding intensity (PBM fluorescence), RUNX1 alone (arbitrary fluorescence units); higher = stronger binding). Conditions: RUNX1 concentration 2 nM; ETS1 concentration 0 nM.
Procedure: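 Cooperative gcPBM on 36-bp genomic probes with neighbouring ETS1 and RUNX1 sites. Recombinant human RUNX1 (2 nM) was incubated alone or with ETS1 (25 nM) and detected with anti-RUNX1 antibody plus Alexa488 secondary. Values are medians over 4 replicate spots; the RUNX1+ETS1 data were normalised to the RUNX1-only data. The probes sit in constant array flanks that are not printed.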
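Further: Full-length recombinant human RUNX1 bound to double-stranded 36-bp genomic probes on a high-density microarray, scored as Alexa488 fluorescence per spot via anti-RUNX1 antibody, median of four replicate spots.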

Chain of RUNX1 (Q01196 whole entry): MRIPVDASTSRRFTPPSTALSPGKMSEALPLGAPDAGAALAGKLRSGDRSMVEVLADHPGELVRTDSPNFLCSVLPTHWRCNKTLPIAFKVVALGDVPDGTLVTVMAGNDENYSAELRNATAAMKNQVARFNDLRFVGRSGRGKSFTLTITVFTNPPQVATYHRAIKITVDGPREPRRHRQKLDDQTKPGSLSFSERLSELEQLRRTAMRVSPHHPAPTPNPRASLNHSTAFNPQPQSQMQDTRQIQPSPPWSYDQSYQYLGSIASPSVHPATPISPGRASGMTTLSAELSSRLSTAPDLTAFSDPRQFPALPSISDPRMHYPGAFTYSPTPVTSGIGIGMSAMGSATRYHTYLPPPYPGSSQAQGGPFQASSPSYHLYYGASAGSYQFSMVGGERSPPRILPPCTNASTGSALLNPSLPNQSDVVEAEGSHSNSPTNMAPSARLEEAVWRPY

Sequence | RUNX1 binding intensity
CTGCCCACCGGAAACGATGGCGCGAGGCCGCAGAGC | 728
AGCCTACATCCTGCACTGCTTAACCACAGCCCGCCT | 1960
CTGACACTTCCGGGAGCCTTGTAGCCACAGGAATCA | 743
GCCACACAGGCAGGAAAGCCACAGCCCACGTCTCCG | 867
GAAAGGGTTCATCCAGGAAACCACAACCCAGTGCCG | 1440
CTTACCTACAGTTCCGCTTGCTGTGGTTTCAGTTAC | 1040
CTAGGCCACCGGAAGTCTCCGCAGTGGTTTTGCAAA | 762
TTACGTTAAGGAGGAAACTCTGTGGTTAAACTGTAG | 1230
TGAGCACTGAGCACTTCCTGTGGCTTCTGAAGCTCC | 797
TGGCAGCGGGTGCGGAAACCACAGGCCTCCAGGCTT | 1480
AGCCACGGACTTCCGCCTACAGGTCGCCGCAGGTCC | 756
GAAATCACATCCTTTTGCAAAACCACAGGTGTTTTG | 1320
GTTGGGTGGGGAAGTGGATGGTGGTTTTGGCAGAGG | 960
CAAGGGAACATCCTTAAACAGCTTGTGGTATTGCTG | 878
GTCCCCTGAATTTTCCTGTGGTTCTTATCACCAGGT | 1180
GCACCCGGCACTACTTCCCGACCCGCATCCCCCGCC | 1260
TGCACGGTAAGCAGGAAGCTGCGGCCGAGCTGAGTC | 687
CCTCTGTTCTTCACAGGAAGCCACAGGCCTCCCCTG | 958
AGGGCTGAAACAGGATGTGGTGAGTGAGGTAGGGTG | 816
ACGGTGTGTCTCATTTCCTGTGGGTAACAGGCACCA | 935

Sequence | RUNX1 binding intensity
TACAGGAACTTCCTGCGCGGCTGCTGTGGTTGCGAG | 684
AGTCAGCAGAGAGGAAGTGGTTAGTCCTGCCTTGAA | 742
GCTGCAGCAGGCGGGAAGTCTGCGGTTCGCGGGCTC | 1150
CTTAGTGTTTGAGGATGTGGGTTTTACAATCAGATC | 769
CTTAAATGGGAAATGTAGGTGTGGTTAAGTCACAAA | 859
TCTAGTTCTGGTTTCCGGACCGCATTCGGAACTAGA | 786
TGTGTCACTTCCCTATCTGTTGCGGTTGTTCACTCC | 1340
GGTCCCCCCGGTTCCGGCGCGGTTGAGGCCTTCGGT | 758
GGCCGACGGGAAGTGTAGTCCGGCCTGCGGTCCGGG | 704
GCCCGCCCCGGAAGTGCAAACTGTGTGGTCTGGCAG | 867
GAGGTGCCGGAAGCCAGTAGGTGGTTTTGGGTGCTA | 695
TTGACCCGGACGTGGACAAAAGACCGCAAAGGACGC | 1100
CTCCAGGGACAACCCGGAAACCACATTGCCCAGCGT | 982
TAGCATGTGAGCTTCCTGTGGGTTTGTGCAGCCCCA | 708
CTTTGCAGGAAGCTGGGGTTCACCCACAGCCTTGTT | 729
CAGGCTGCTTCCGGCGCGCGGCAGAGCGGTCAGAGC | 714
AGCTTCCTGTTTGGCCTTGCTGATGTCACCGCATTA | 932
GAGACACTCTGCTTCCTGCGGTGGAAGATTCAGTAT | 873
GGGCGGAAGTGCGTCACTATGTCCGACCCGCAGTGC | 706
TTAGATGTGCCTACATCCTGACCTCAAAAACCTCTG | 791
